Screening results from PubChem BioAssay.
D2 ag-1 = human D2 receptor agonism in beta-arrestin assay | P14416 | DiscoveRx PathHunter D2 beta-arrestin, luminescence, 90 min; 100% = 57 uM dopamine signal | activation, % (test concentration not listed) | 0.084% of 360,000 active | AID 624465; in the data active = activation above about 40%; inconclusive = between about 15% and that limit
Target sequence (P14416 whole entry, looked up): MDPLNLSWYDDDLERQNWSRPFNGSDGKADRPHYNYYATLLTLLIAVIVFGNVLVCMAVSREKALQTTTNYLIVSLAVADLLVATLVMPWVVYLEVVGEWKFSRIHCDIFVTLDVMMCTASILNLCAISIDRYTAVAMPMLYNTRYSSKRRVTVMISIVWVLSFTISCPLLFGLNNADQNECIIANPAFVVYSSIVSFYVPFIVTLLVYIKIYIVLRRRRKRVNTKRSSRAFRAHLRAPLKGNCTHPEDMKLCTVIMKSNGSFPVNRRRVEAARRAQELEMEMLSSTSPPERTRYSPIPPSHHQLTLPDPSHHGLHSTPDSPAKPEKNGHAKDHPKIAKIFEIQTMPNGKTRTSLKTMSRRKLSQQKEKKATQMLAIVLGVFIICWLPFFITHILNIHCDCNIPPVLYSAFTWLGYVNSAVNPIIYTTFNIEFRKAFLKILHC
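DiscoveRx PathHunter D2 beta-arrestin cells (2,100/well) attached overnight, then compound-stimulated 90 min at 37 C in HBSS/10 mM HEPES/0.1% Tween-20 buffer; beta-galactosidase complementation read by luminescence after 1 h at ambient temperature. Dopamine 57 uM final (EC100) as control.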
D2 PAM-1 = human D2 receptor positive allosteric modulation. potentiation, % (test concentration not listed). AID 624464. DiscoveRx D2 beta-arrestin cells, luminescence, 90 min; 100% = 57 uM dopamine signal. 0.23% of 360,000 active; in the data active = potentiation above about 50%; inconclusive = mostly about 30% to 49%
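PathHunter D2 cells, attached overnight at 37 deg C, received compound in DMSO plus dopamine at EC20 (50 nM final) for 90 min at 37 deg C. Beta-arrestin recruitment was read as luminescence after 1 h with detection reagent at ambient temperature.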
D2 antag = antagonists of human D2 dopamine receptor; 2% of 340,000 active; inhibition, % at 10 µM; P14416; HEK293 TREx D2 cells, calcium flux, dopamine EC80; in the data active = inhibition above about 30%; inactive = below that, where a call was filed; also: 0% is about no effect
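Calcium flux kinetic readout in an inducible HEK293 TREx D2 line plated overnight at 30 C. After 180 s compound exposure, an EC80 dopamine challenge follows with another 180 s kinetic read to detect antagonism.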
D2 ag-2 = D2 dopamine receptor (human) agonism. HEK293 T-REx D2 cells, calcium flux agonist mode. activation, % at 2 µM. 0.53% of 340,000 active. AID 485358;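 active = activation over 3 SD above normal in the single-dose calcium agonist read, cut at about 30% in these data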; also: 0% is about no effect
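Calcium-flux readout, 1 cycle/sec over 180 s following compound pin transfer, in inducible HEK293 Trex D2 cells (force-coupled); dopamine controls included. Positive calcium responses during this window marked compounds as potential agonists.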
D2 PAM-2 = positive allosteric modulators of human D2 dopamine receptor; HEK293 T-REx D2, calcium flux, EC20 dopamine potentiation; 0.34% of 340,000 active; potentiation, % at 10 µM; P14416;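 active = potentiation over 3 SD above the plate norm, cut at about 30% in these data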; also: 0% is about no effect
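Calcium flux readout, no-wash dye, 1 read/s. Inducible HEK293 Trex D2 line, overnight 30 C. Compound alone 180 s (agonist flags), then EC20 dopamine, another 180 s to score potentiation.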
Numbers without * were called inactive; ? = inconclusive; nt = not tested or not shown; ! = not active in a repeat. Most compounds without a hit are left out; they make up all but 2.4% or so of the library.

SMILES	D2 ag-1	D2 PAM-1	D2 antag	D2 ag-2	D2 PAM-2
O=C(Nc1ccc(NC(=O)C2CC2)cn1)c1ccccc1	3.7	1.0	35.9*	0.9	3.9
Cc1ccc(NC(=O)c2ccc(CN3CC(=O)N4CCCCC4C3=O)cc2)cc1 (stereo not drawn)	nt	nt	nt	-0.6	0.1
COc1ccc(CNc2oc(/C=C/c3cc(OC)c(OC)c(OC)c3)nc2C#N)cc1	nt	nt	nt	16.1	7.7
CC(=O)Nc1cccc(C(=O)/C=C/c2ccc(N(C)C)cc2)c1	6.1	?	35.0*	85.9*	-2.8
Cc1ccccc1C(=O)Nc1nnc(S(=O)(=O)N2CCCc3ccccc32)s1	nt	nt	nt	-0.1	-5.2
Cc1nnc(SCC(=O)Nc2nc(-c3ccccc3)cs2)n1N	-1.3	-0.1	-2.3	0.3	7.4
CN1CCN(c2oc(-c3ccccc3)nc2S(=O)(=O)c2ccc(Br)cc2)CC1	-3.5	-28.5	30.7*	0.4	-24.8
CC1CCN(C(=O)CSc2nnc(CNC(=O)c3c(F)cccc3F)o2)CC1	-3.4	4.8	-14.3	0.7	4.0
CCOc1ccc(CC(=O)NCCc2sc3nc(-c4ccc(F)cc4)nn3c2C)cc1	nt	nt	nt	0.8	-10.1
O=c1c2ccccc2nc(-c2ccco2)n1Cc1ccccc1	-2.7	-8.7	24.1	-0.6	22.0
O=[N+]([O-])c1ccccc1OCCNCc1ccccc1	1.5	-76.2	78.1*	23.2	-31.4
CCN1CCc2c(C#N)c(NCc3ccccc3)nc(N(CC)CC)c2C1	-1.6	-37.3	45.8*	2.6	-7.8
O=S(=O)(NCCc1csc(-c2cccnc2)n1)c1cccc(F)c1	-0.5	-6.2	-0.9	-0.1	-4.0
O=C(CSc1nnc2ccccn12)NNC(=O)c1ccc(F)cc1	-2.5	0.4	-3.9	1.4	-1.6
COc1ccc(S(N)(=O)=O)cc1-c1nnc2c3ccccc3c(C)nn12	0.6	-0.1	30.1*	0.0	-3.4
C(=N\Nc1nc(-c2ccccc2)cs1)/c1ccncc1	4.0	-5.1	-14.9	0.9	-5.0
CSc1nn(Cc2cccc(Cl)c2)c(N(C(C)=O)C(C)=O)c1S(=O)(=O)c1ccccc1	nt	nt	nt	0.4	2.1
COc1ccccc1CCNC(=O)c1ccc2c(c1)c(C)c(C)n2C	nt	nt	nt	0.1	nt
C=CCc1ccccc1OCc1nc2ccccc2n1CC	nt	nt	nt	0.0	-10.2
Cc1ccc(Cl)cc1N1CCN(C(=O)CSc2nnc3n2C(C)(C)Cc2ccccc2-3)CC1	1.5	6.5	-11.6	-0.4	30.5*
Cc1ccccc1CN1CCC(n2nccc2NC(=O)CCOc2ccccc2)CC1	-3.6	-26.1	5.9	-0.1	-13.3
O=C(Cn1c(=O)n(Cc2ccc3c(c2)OCO3)c(=O)c2oc3ccccc3c21)Nc1ccc(F)cc1	nt	nt	nt	1.5	-6.2
COc1ccc(NC(=O)C2CC(=O)N(c3cccc(C)c3C)C2)cc1 (stereo not drawn)	-3.4	-8.6	31.1*	0.3	-12.7
Cc1ccc(C2C(C#N)=C(N)Oc3cc(N)ccc32)cc1 (stereo not drawn)	-0.4	-0.4	10.5	-0.4	0.3
CN(C/C=C/c1ccccc1[N+](=O)[O-])Cc1ccccc1	1.3	-6.7	56.7*	0.3	-21.0
SMILES	D2 ag-1	D2 PAM-1	D2 antag	D2 ag-2	D2 PAM-2
COC(=O)c1[nH]c2cccc(C)c2c1NC(=O)CN1CCN(c2ccccc2OC)CC1	2.0	-12.2	54.4*	39.0*	-21.8
CC(CCc1ccccc1)NC(=O)C(=O)Nc1ccccc1 (stereo not drawn)	-0.4	-11.9	72.3*	-0.2	5.6
O=C(Nc1cccc(Cl)c1)NC1CCN(C2CCCCC2)C1 (stereo not drawn)	4.8	-25.6	84.9*	-1.1	-21.9
Cc1cc(C)c(OCC(=O)N(Cc2ccccc2)C2CCS(=O)(=O)C2)c(C)c1 (stereo not drawn)	2.7	-4.7	6.1	0.0	44.4*
CCCN(CCC)CCCNC(=S)Nc1ccc2nc3n(c(=O)c2c1)CCCCC3	2.0	-21.6	-3.0	32.5*	-17.9
COC(=O)c1ccc(C)c(NC(=O)CCc2ccc(OC)cc2)c1	0.1	-6.7	-10.8	-0.8	-3.1
O=C(c1ccc(F)cc1)N(Cc1ccco1)C1CCS(=O)(=O)C1 (stereo not drawn)	-0.5	-14.2	-16.9	2.2	1.0
O=C(NC1CCCCC1)c1cc(-c2ccc(F)cc2)on1	-2.6	0.9	6.4	-2.0	39.0*
COc1cc2c(cc1OC)-c1nnnn1C(C)(C)C2	1.2	-5.0	-0.8	0.2	-0.6
CC(=O)Nc1ccc(C2=NNC(=Nc3ccc(S(=O)(=O)N4CCOCC4)cc3)SC2)cc1	6.6	-5.6	42.7*	-1.0	-5.8
O=C(CN1C(=O)CCc2cc(S(=O)(=O)N3CCOCC3)ccc21)NCc1ccc(F)cc1	nt	nt	nt	1.1	-9.0
Cc1cc2ccccn2c1C(=O)c1ccc([N+](=O)[O-])o1	7.0	28.1	36.4*	0.2	2.0
COCCCC/C(=N\OCCN)c1ccc(C(F)(F)F)cc1	-0.4	-13.0	53.9*!	1.0	1.9
Cc1ccc(C2C(C(=O)c3cccs3)=C(O)C(=O)N2c2nnc(C)s2)cc1 (stereo not drawn)	-1.9	0.7	4.7	39.8*	10.1
CC1(C)C(=O)Nc2ccccc2N1C(=O)COC(=O)C1CCCCC1	3.0	-24.2	-8.6	0.9	0.1
Cc1cc(Br)ccc1NC(=O)CNC(=O)c1cnn(C)c1	-0.2	1.7	-36.4	0.2	-5.2
CCOc1ccc(CCNC(=O)c2ccc(CS(=O)(=O)Cc3ccccc3Cl)o2)cc1OCC	nt	nt	nt	0.2	2.6
c1ccc(N2CCN(Cc3ccc4c(c3)OCO4)CC2)nc1	65.3*	90.8*	nt	nt	nt
O=C1C2CCCCN2C(=O)N1CCN1CCN(c2ccc(F)cc2)CC1 (stereo not drawn)	-3.3	-5.3	nt	nt	nt
COc1ccc(-n2c(C)nnc2SCC(=O)N2CCOCC2)cc1	3.3	-2.5	0.1	0.3	4.9
Cc1onc(-c2c(Cl)cccc2Cl)c1CO/N=C(\C#N)c1c(Cl)cccc1Cl	-3.6	-3.6	30.1*	1.0	-2.9
CN(C)S(=O)(=O)N(CC(=O)NCCSCc1ccccc1)c1ccccc1	7.5	-4.9	-1.1	-0.2	84.6*!
N/C(Cc1cccc2ccccc12)=N\OC(=O)c1cccs1	-1.2	-14.7	-17.0	8.7	0.1
COc1ccc(NC(=O)COc2ccc(C(=O)NC3CCCc4ccccc43)cc2OC)cc1 (stereo not drawn)	-0.7	3.4	-2.2	-1.5	35.9*
CCn1cc(C(=O)NCCC(C)C)c(=O)c2cc(S(=O)(=O)N(C)C3CCCCC3)ccc21	nt	nt	nt	0.9	22.7
